Among the data in PubChem BioAssay (NCATS) are outcome, activity, negative = inhibition and redox activity (% of DA3003) values, retold here.

Values without a mark were called inactive. Records with an inconclusive call do not appear. Activity calls are given as the source filed them. The call rests on the fitted dose curve; in most records, active means well fitted curve in the direction sought with a large enough effect; inconclusive means small, poorly fitted or top-dose-only effect, or another doubt; inactive means no such curve, though single readings can be large; an effect the other way counts as inactive or inconclusive.

One experiment deals with Nanoluciferase (engineered Oplophorus gracilirostris luciferase). As to the kind of experiment: Primary Nanoluciferase (NLuc) qHTS assay for identification of artifact compounds. (AID 1845222).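 Further: NLuc secreted into diluted conditioned medium of S16 cells; 0% = DMSO and -100% = no enzyme.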 The note with it: NLuc-conditioned medium, Nano-Glo luminescence, 5 min; series mostly up to 54.1 µM. The essentials:
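S16 cell supernatant NLuc, 1:55; cpds qHTS; 15 min RT dark; Nano-Glo substrate 1:100, 5 min; luminescence; Hill fit of % inhibition.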
For orientation: qHTS replaces the single test concentration by a dilution series.
For `CC(C)[C@@H](CN1CC[C@@](C)(c2cccc(O)c2)[C@@H](C)C1)NC(=O)[C@H]1Cc2ccc(O)cc2CN1`, the call was inactive. Still for that read-out and setting: then `CCCN1CCO[C@H]2c3cc(O)ccc3OC[C@@H]21`, with “inactive”; and `Cc1cn(C[C@H](N)C(=O)O)c(=O)n(Cc2cc(-c3ccccc3)sc2C(=O)O)c1=O`, with “inactive”. Same read-out and setting: then `COc1cc(C)[nH]c(=O)c1CNC(=O)c1c(C)n([C@H](C)C2CCOCC2)c2ccccc12`, with “inactive”. As to `CCCCCCn1c(=O)c(C(=O)Nc2ccc(C(=O)OCCC)cc2)c(O)c2ccccc21`, the activity, negative = inhibition is 1.06% [at 11.6 µM]. Regarding `CC1C/C=C/C(O)C(O)CC/C=C/c2cc(O)cc(O)c2C(=O)O1` (stereo not given), the compound was classed as inactive.

For `C=C[C@H]1[C@H](O[C@@H]2O[C@H](CO)[C@@H](O)[C@H](O)[C@H]2O)OC=C2C(=O)OCC[C@H]21`, the compound was called inactive. In the case of `CCOc1ccccc1-n1c(C(C)N2CCN(C(=O)COc3ccc(Cl)cc3)CC2)nc2ccccc2c1=O` (stereo not given), the outcome was inactive.

As to `COC(=O)C1(C)CCC(=O)C2(C)c3c(O)cc(C(C)C)cc3C(O)C(OC(C)=O)C12` (stereo not given), the call was inactive.

Consider `COC1=CC(=O)O[C@@H](/C=C/c2ccccc2)C1`, for which the call was inactive. Still for that read-out and setting: then `C/C=C(\C)C(=O)OC1CC2C(C)(C)OC(=O)CC(OC(C)=O)C2(C)C2CC(OC(=O)C(C)C)C3(C)C(c4ccoc4)CC4OC43C12C` (stereo not given), with “inactive”. Consider `CN1[C@H]2C[C@H](OC(=O)[C@H](CO)c3ccccc3)C[C@@H]1[C@@H](O)C2`, for which the outcome was inactive. Still for that read-out and setting: then `COC1CC(OC2CCC3(C)C(CCC4C3CCC3(C)C(C5=CC(=O)OC5)C(OC(C)=O)CC43O)C2)OC(C)C1OC1OC(CO)C(O)C(O)C1O` (stereo not given), with “inactive”; and `C=C(C)[C@H]1O[C@H]2CC[C@@]3(C)[C@@](O)(CC[C@H]4[C@@H]5OC(C)(C)[C@H]6C[C@@H]7C(=C)Cc8c(Cl)cc9[nH]c(c5c9c8[C@@]76O)[C@@]43C)[C@]23O[C@@H]3[C@H]1O`, with “inactive”; and `CN1[C@@H]2CC[C@H]1CC(OC(=O)C1C=Nc3ccccc31)C2` (stereo not given in full), with “inactive”. For the compound `C[C@@]1(C(=O)O)CC[C@]2(C)CC[C@]3(C)C4=CC(=O)c5cc(O)c(O)cc5[C@]4(C)CC[C@@]3(C)[C@@H]2C1`, the call was inactive.

Take `CN1C(=O)c2ccccc2NC(=O)C1Cc1ccccc1` (stereo not given): the compound was classed as inactive. On the same count and under the same terms, under `C[C@H]1O[C@@H](O[C@H]2C[C@@H](O)[C@]3(CO)C4C(CC[C@]3(O)C2)[C@@]2(O)CC[C@H](C3=CC(=O)OC3)[C@@]2(C)C[C@H]4O)[C@@H](O)[C@@H](O)[C@H]1O` (stereo not given in full) stands “inactive”; under `CC(=O)OC1CC(O)C2(C)C(CC(OC(C)=O)C3(C)C2CCC2(C)C(c4ccoc4)C(=O)C4OC423)C1(C)C` (stereo not given), “inactive”; under `CC(=O)O[C@H]1C[C@@H](OC(C)=O)C(C)(C)C2C[C@@H](O)[C@]3(C)C(CC[C@@]4(C)[C@H](C5=CC(=O)OC5O)C[C@H]5O[C@]543)[C@]21C` (stereo not given in full), “inactive”. Regarding `CCCCCOc1cc2c(cc1-c1cc(/C=C/C(=O)O)ccc1O)C(C)(C)CCC2(C)C`, the call was inactive. The same measure, in the same setting: then `COC(=O)[C@@]12C(=O)C(C)C(=O)[C@]1(C)C(C)=C[C@H]1[C@]3(C=O)CC[C@H](OC(C)=O)C(C)(C)[C@H]3CC[C@@]12C` (stereo not given in full), with “inactive”; and `O=C(N1CCOCC1)N1CCN(c2ccc(Cl)cc2)CC1`, with “inactive”; and `CCc1[nH]c2ccc(OC)cc2c1CCN(C)C`, with “inactive”.

Turning to `CC(C)(C)c1cc(C(C)(C)C)c2c(c1)C(O)(C(F)(F)F)C(=O)O2` (stereo not given), the result was inactive. Still for that read-out and setting: then `CCC1NC(=O)C2C(Cl)C(Cl)CN2C(=O)C(C(C)O)NC(=O)CC(c2ccccc2)NC(=O)C(CO)NC1=O` (stereo not given), with “inactive”; and `N#CC(OC1OC(COC2OC(CO)C(O)C(O)C2O)C(O)C(O)C1O)c1ccccc1` (stereo not given), with “inactive”. Same read-out and setting: then `COCC1OC(=O)c2coc3c2C1(C)C1=C(C3=O)C2CCC(=O)C2(C)CC1O` (stereo not given), with “inactive”; and `CC(CCc1ccc(O)cc1)O[C@@H]1O[C@H](CO[C@H]2OC[C@](O)(CO)[C@H]2O)[C@@H](O)[C@H](O)[C@H]1O` (stereo not given in full), with “inactive”; and `CC1=C2C(=O)C3[C@@H](CC=C4C[C@@H](O)CC[C@@]43C)[C@@H]2CC[C@]12O[C@@H]1C[C@H](C)CN[C@H]1[C@H]2C` (stereo not given in full), with “inactive”.

`CCN1CC2(COC)C3[C@@H](OC)C4C1C3(C1C[C@]3(O)[C@H](OC(=O)c5ccccc5)C1[C@]4(OC(C)=O)[C@@H](O)[C@@H]3OC)[C@H](OC)C[C@H]2O` (stereo not given in full): the call was inactive. Still for that read-out and setting: then `COC1C(O)C(C)OC(OC2C(CO)O[C@@H](O[C@@H]3CC4CCC5C(CC[C@]6(C)[C@@H](C7=CC(=O)OC7)CC[C@]56O)[C@@]4(C)[C@H](O)C3)C(O)C2O)C1O` (stereo not given in full), with “inactive”; and `CN(C(=O)Cc1ccccc1)C(CN1CCCC1)c1ccccc1` (stereo not given), with “inactive”; and `COC(=O)N1CCN(C(=O)Cc2ccc(Cl)c(Cl)c2)[C@@H](CN2CCCC2)C1`, with “inactive”. On to `COC(=O)C1(C)CCC(O)C2(C)c3cc(O)c(C(C)C)cc3C(O)C(OC(C)=O)C12` (stereo not given), for which the call was inactive.

Test system in a further experiment: not listed separately
The experiment is described as follows: Primary redox qHTS assay for identification of artifact compounds. (AID 1845223).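 Further: 0% = DMSO and 100% = reference compound.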 The note with it: Amplex Red/HRP redox cycling with DTT, fluorescence; series mostly up to 53.8 µM. The essentials: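 Redox-cycling detection via DTT (250 uM final) oxidation coupled to Amplex Red (25 uM)/HRP (250 mU/mL) in HBSS. 15 min preincubation plus 30 min after DTT, room temperature. Ex/Em 525/598 nm; 4-parameter Hill fit against DMSO and 10 uM DA3003.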
On to `CC(C)[C@@H](CN1CC[C@@](C)(c2cccc(O)c2)[C@@H](C)C1)NC(=O)[C@H]1Cc2ccc(O)cc2CN1`, for which the result was inactive.

For `CCCN1CCO[C@H]2c3cc(O)ccc3OC[C@@H]21`, the compound was called inactive. With `Cc1cn(C[C@H](N)C(=O)O)c(=O)n(Cc2cc(-c3ccccc3)sc2C(=O)O)c1=O`, the compound was classed as inactive. In the case of `CCCCCCn1c(=O)c(C(=O)Nc2ccc(C(=O)OCCC)cc2)c(O)c2ccccc21`, the redox activity (% of DA3003) is -1.37% [at 11.5 µM]. As for `CC1C/C=C/C(O)C(O)CC/C=C/c2cc(O)cc(O)c2C(=O)O1` (stereo not given), the result was inactive. In the case of `C=C[C@H]1[C@H](O[C@@H]2O[C@H](CO)[C@@H](O)[C@H](O)[C@H]2O)OC=C2C(=O)OCC[C@H]21`, the call was inactive. For `COC(=O)C1(C)CCC(=O)C2(C)c3c(O)cc(C(C)C)cc3C(O)C(OC(C)=O)C12` (stereo not given), the compound was called inactive. Same read-out and setting: under `COC1=CC(=O)O[C@@H](/C=C/c2ccccc2)C1` stands “inactive”; under `C/C=C(\C)C(=O)OC1CC2C(C)(C)OC(=O)CC(OC(C)=O)C2(C)C2CC(OC(=O)C(C)C)C3(C)C(c4ccoc4)CC4OC43C12C` (stereo not given), “inactive”. Same read-out and setting: under `CN1[C@H]2C[C@H](OC(=O)[C@H](CO)c3ccccc3)C[C@@H]1[C@@H](O)C2` stands “inactive”.

`C=C(C)[C@H]1O[C@H]2CC[C@@]3(C)[C@@](O)(CC[C@H]4[C@@H]5OC(C)(C)[C@H]6C[C@@H]7C(=C)Cc8c(Cl)cc9[nH]c(c5c9c8[C@@]76O)[C@@]43C)[C@]23O[C@@H]3[C@H]1O`: the call was inactive.

For `CN1[C@@H]2CC[C@H]1CC(OC(=O)C1C=Nc3ccccc31)C2` (stereo not given in full), the compound was called inactive.

Regarding `CN1C(=O)c2ccccc2NC(=O)C1Cc1ccccc1` (stereo not given), the compound was classed as inactive. As for `C[C@H]1O[C@@H](O[C@H]2C[C@@H](O)[C@]3(CO)C4C(CC[C@]3(O)C2)[C@@]2(O)CC[C@H](C3=CC(=O)OC3)[C@@]2(C)C[C@H]4O)[C@@H](O)[C@@H](O)[C@H]1O` (stereo not given in full), the outcome was inactive. On the same count and under the same terms, then `COC(=O)[C@@]12C(=O)C(C)C(=O)[C@]1(C)C(C)=C[C@H]1[C@]3(C=O)CC[C@H](OC(C)=O)C(C)(C)[C@H]3CC[C@@]12C` (stereo not given in full), with “inactive”.

In the case of `O=C(N1CCOCC1)N1CCN(c2ccc(Cl)cc2)CC1`, the call was inactive. The same measure, in the same setting: then `CCc1[nH]c2ccc(OC)cc2c1CCN(C)C`, with “inactive”; and `CCC1NC(=O)C2C(Cl)C(Cl)CN2C(=O)C(C(C)O)NC(=O)CC(c2ccccc2)NC(=O)C(CO)NC1=O` (stereo not given), with “inactive”. On the same count and under the same terms, under `N#CC(OC1OC(COC2OC(CO)C(O)C(O)C2O)C(O)C(O)C1O)c1ccccc1` (stereo not given) stands “inactive”; under `COCC1OC(=O)c2coc3c2C1(C)C1=C(C3=O)C2CCC(=O)C2(C)CC1O` (stereo not given), “inactive”. Still for that read-out and setting: under `CC(CCc1ccc(O)cc1)O[C@@H]1O[C@H](CO[C@H]2OC[C@](O)(CO)[C@H]2O)[C@@H](O)[C@H](O)[C@H]1O` (stereo not given in full) stands “inactive”. Take `CC1=C2C(=O)C3[C@@H](CC=C4C[C@@H](O)CC[C@@]43C)[C@@H]2CC[C@]12O[C@@H]1C[C@H](C)CN[C@H]1[C@H]2C` (stereo not given in full): the compound was classed as inactive. Still for that read-out and setting: under `CCN1CC2(COC)C3[C@@H](OC)C4C1C3(C1C[C@]3(O)[C@H](OC(=O)c5ccccc5)C1[C@]4(OC(C)=O)[C@@H](O)[C@@H]3OC)[C@H](OC)C[C@H]2O` (stereo not given in full) stands “inactive”. Take `COC1C(O)C(C)OC(OC2C(CO)O[C@@H](O[C@@H]3CC4CCC5C(CC[C@]6(C)[C@@H](C7=CC(=O)OC7)CC[C@]56O)[C@@]4(C)[C@H](O)C3)C(O)C2O)C1O` (stereo not given in full): the outcome was inactive. Consider `CN(C(=O)Cc1ccccc1)C(CN1CCCC1)c1ccccc1` (stereo not given), for which the call was inactive.
